Screening results from PubChem.
A selection: hits, their analogues and other compounds. The true share with any hit is near 19%.
CHX counter – Cycloheximide Counterscreen for Small Molecule Inhibitors of Shiga Toxin | hit rate 12% among 300,000 | cell reporter, cycloheximide protein synthesis inhibition counterscreen | max response, % | AID 2314, 2010; in the data active means max response mostly above about 13%, no sharp cut-off; inactive means mostly below about 14%; further: read at 38.3 µM for the half of the compounds with a filed dose; 0% is about no effect
LASV entry inh – qHTS for Inhibitors of binding or entry into cells for Lassa Virus; AID 540256, 2011; hit rate 1.2% among 300,000; Lassa virus pseudotype entry inhibition, cell reporter; Potency, µM (top dose mostly 37.9 µM), inactives show at the highest dose activity change, negative = inhibition, actives largely listed as inhibitors; calls by dose curve; tested in HEK293 cells; further: potency means the concentration at half of the fitted maximal effect; on the % scale 0 is the no-effect control and ±100 the full control effect; nearly all actives have a fitted effect of over 50% in size
Shiga inhibitor – A qHTS for Small Molecule Inhibitors of Shiga Toxin | Vero cells, Shiga toxin protein synthesis inhibition reporter | inhibition, % at 38.7 µM | hit rate 9.2% among 290,000; in the data active means inhibition mostly above about 28%, no sharp cut-off; inactive means mostly below about 43%; further: 0% is about no effect
Pf growth 96h – Primary qHTS for delayed death inhibitors of the malarial parasite plastid, 96 hour incubation. P. falciparum luciferase reporter growth, 96 h. Potency, µM (highest dose often 28.7 µM), inactives show at the highest dose activity change, negative = inhibition, most hits filed as inhibitors. hit rate 6.9% among 320,000. AID 504834, 2011; further: potency means the concentration at half of the fitted maximal effect; on the % scale 0 is the no-effect control and ±100 the full control effect
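Luminescence readout: decreased luciferase signal marks inhibited growth of reporter-expressing P. falciparum in infected red cells (2% hematocrit, 0.05% parasitemia final), exposed to compound two generations (96 h, 37 C, 5% CO2).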
MARV entry inh – qHTS for inhibitors of binding or entry into cells for Marburg Virus. Potency, µM (titrated, usually from 37.8 µM), without a hit: at the top dose activity change, negative = inhibition, hits mostly inhibitors. AID 540276, 2011. Marburg virus pseudotyped entry inhibition, cell reporter. hit rate 1.8% among 300,000; calls by dose curve; tested in HEK293 cells; further: potency means the concentration at half of the fitted maximal effect; on the % scale 0 is the no-effect control and ±100 the full control effect
Pf growth 48h – Primary qHTS for delayed death inhibitors of the malarial parasite plastid, 48 hour incubation. AID 504832, 2011. Potency, µM (doses to about 28.7 µM), for the others: at the top dose activity change, negative = inhibition, most hits filed as inhibitors. P. falciparum luciferase growth in erythrocytes, 48 h. hit rate 5.9% among 310,000; further: potency means the concentration at half of the fitted maximal effect; on the % scale 0 is the no-effect control and ±100 the full control effect
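Luciferase-expressing P. falciparum in infected erythrocytes (2% hematocrit, 0.1% parasitemia final) in RPMI 1640/0.5% Albumax were exposed to compound for 48 hours at 37 C, 5% CO2; growth read as luminescence.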
Active calls of the source: *; i = inactive; ? = inconclusive; nt = no result shown; [ ] = remark or other dose. Unless noted, the call rests on the fitted dose curve; in most records, active means well fitted inhibition curve with a large enough effect; inconclusive means small, poorly fitted or top-dose-only effect, or another doubt; inactive means no such curve, though single readings can be large or run the other way.

SMILES | CHX counter | LASV entry inh | Shiga inhibitor | Pf growth 96h | MARV entry inh | Pf growth 48h
C/C(=N\Nc1ccc(C(=O)O)cc1)c1ccc(S(=O)(=O)NCc2ccco2)cc1 | 45* | nt | 77* | 25% | nt | 87%
CCOC(=O)c1c(C)[nH]c(C)c1S(=O)(=O)N1c2ccccc2CC1C (stereo not given) | -2 | nt | -10 | 12% | nt | ?
O=C(Nc1ccccc1N1CCN(c2ccccc2)CC1)c1ccccc1F | 7 | -4% | 9 | 21% | -1%[46.1 µM] | ?
CC1CCN(S(=O)(=O)c2ccc(NC(=O)CNC3CCCCC3)cc2)CC1 | 1 | ? | -6 | 46% | ? | -12%
COc1ccc(NC(=O)CCC(=O)c2cccs2)cc1Cl | 9.5* | -5%[46.1 µM] | 11 | 44% | -14%[46.1 µM] | 52%
CCc1cccc(NC(=O)CN(C)C2=NS(=O)(=O)c3ccccc32)c1 | nt | nt | nt | 12µM* | nt | ?
O=C(c1noc2c1CCCCC2)N1CCN(c2cccc(Cl)c2)CC1 | nt | -17%[46.1 µM] | nt | nt | nt | nt
Cc1cc(-c2nc3ncccc3o2)ccc1NC(=O)CC(C)C | 7 | 5% | 10 | 4.1µM* | ? | 8%
CCCCc1ccc(NC(=S)N2CCN(C(=O)OCC)CC2)cc1 | -1 | ? | 21 | 0% | -1%[46.1 µM] | ?
CCOC(=O)c1nnn(CC(=O)Nc2cccc(Cl)c2C)c1C(=O)OCC | -5 | 0% | -15 | 47% | ? | nt
COC(=O)c1sccc1NC(=O)CC1C(=O)NCCN1C(=O)c1ccccc1 (stereo not given) | 13* | 2%[46.1 µM] | -10 | 8% | ? | -1%
COc1ccccc1-c1cc(C(=O)N2CCCc3ccccc32)no1 | 60* | nt | 72* | ? | nt | 42%
O=C(Nc1cccc(Cl)c1)c1ccc2c(c1)OCCO2 | 32* | ? | 60* | 4% | ? | 255%
CC(C)(C)n1ncc2c(=O)n(CC(=O)c3ccccc3)cnc21 | 56* | ? | 81* | 2.1µM* | 7% | 275%
COc1ccc(NC2CCCN(C(=O)c3csc(C(C)C)n3)C2)cc1 (stereo not given) | -2 | nt | -13 | ? | nt | 26%
COc1ccc(C(=O)N(C)C2CCCN(Cc3ccccc3F)C2)cc1C (stereo not given) | -2 | ? | 1 | 5.2µM* | ? | ?
COc1ccc(-c2nc(CN3CCN(Cc4ccccc4)CC3)c(C)o2)cc1 | -1 | nt | 15 | 0% | nt | ?
CCCCSc1nnc(CSc2nc3nc(C)cc(C)n3n2)o1 | 1 | ? | -12 | ? | 17% | nt
COc1ccc(CNC(=O)CN2CCC(NC(=O)c3ccccc3C)CC2)cc1 | -3 | nt | -9 | 30% | ? | 7%
O=C(Nc1cc(S(=O)(=O)N2CCOCC2)ccc1N1CCCC1)c1ccc(Cl)cc1 | nt | -13% | nt | ? | -5% | 15µM*
COc1cc(C(C)=NNC(=O)c2ccncc2)ccc1O | nt | 4% | nt | nt | 3% | nt
Cc1ccc(SCC(=O)NNC(=O)c2ccccc2)cc1C | -2 | 17% | -3 | 9% | -8%[46.1 µM] | 13%
CCOCCOC(=O)C1=C(C)Nc2ccc(C)cc2S1 | 22* | 8% | 50 | 45% | -1% | ?
CCOC(=O)C1=C(C)NC(=O)NC1c1ccc(OC(=O)c2ccco2)cc1 (stereo not given) | -3 | 18% | -8 | 7.4µM* | 3% | 10%
CC1Cc2cc(/C=C3/SC(=S)N(C)C3=O)ccc2O1 (stereo not given) | 25 | 1%[46.1 µM] | 25 | 77% | 7%[46.1 µM] | 164%
SMILES | CHX counter | LASV entry inh | Shiga inhibitor | Pf growth 96h | MARV entry inh | Pf growth 48h
O=C(C1CCCC1)N1CCN(S(=O)(=O)c2ccc(Cl)cc2)CC1 | -2 | -5%[46.1 µM] | -5 | -15% | ? | -13%
O=C(c1ccco1)c1nc2c(n1O)CCCCC2 | -3 | 3% | -13 | ? | ? | nt
COc1cc2c(=O)n(Cc3ccccc3)c(=O)n(CC(=O)NCc3ccco3)c2cc1OC | -2 | -5% | -7 | 3.7µM* | -21% | ?
CC(C)Cc1cc(C(=O)Nc2ccc(Br)cc2)no1 | 36* | nt | 69 | 149% | nt | 110%
O=C(Nc1ccncc1)Nc1cc(Cl)ccc1Cl | 0 | -7%[46.1 µM] | -2 | -1% | -6%[46.1 µM] | ?
Cc1cc(=O)n2nc(N3CCCC(C(=O)N4CCOCC4)C3)sc2n1 (stereo not given) | 1 | 2% | 15 | 12µM* | 15% | 1%
